These results are taken from ChEMBL document CHEMBL4513216, “Probing the Open Global Health Chemical Diversity Library for Multistage-Active Starting Points for Next-Generation Antimalarials” (ACS Infect Dis, 2020).

SMILES strings stand for the structures. Screen size: about 65,000 compounds; about 2,100 (3.2%) showed an effect of 50% or more. The median lay at about -52%. What follows is part of a selection rich in strong results, with near analogues and random picks from the rest.

In this experiment the test system is Plasmodium falciparum. The experiment is described as follows: Screen against P. falciparum Asexual Blood Stage (ABS), at 5uM. The class given is functional, Dd2. Conditions: tested at 5 uM.
Take `COc1cc(C2SCC(=O)Nc3[nH]ncc32)cc(OC)c1OC` (stereo not given): the INHIBITION is on record as -200%.

Take `CSc1ncc(CN2C[C@@H]3CC[C@H]2CN(C2CCOCC2)C3)cn1`: the INHIBITION is recorded as -18.2%.

`COCCN1CCC2(COCc3cnc(N4CCOCC4)nc32)C1` (stereo not given): the INHIBITION is given as -18.1%.

Regarding `CC[C@H]1CN2CC[C@H]1C[C@@H]2CNC(=O)Nc1cc(OC)cc(OC)c1`, the INHIBITION is 63.8%.

Consider `Cc1n[nH]c2c1C(c1cc(F)cc(F)c1)SCC(=O)N2` (stereo not given), for which the INHIBITION worked out at -23.5%.

Consider `Cc1nc[nH]c1CN(Cc1ccccc1)Cc1nccs1`, for which the INHIBITION is recorded as 75.7%.

As for `Cc1cccc(CN2C[C@@H]3COC[C@H](NS(C)(=O)=O)[C@@H]3C2)n1`, the INHIBITION was -96.6%.

Consider `CCn1ccnc1CN1CCCN(C(=O)Cc2ccc(C)cc2)CC1`, for which the INHIBITION is on record as -118%.

For `c1cnc(N2CC3(CCN(Cc4cccnc4)C3)C2)nc1`, the INHIBITION was -85.5%.

As for `CC(=O)N1C[C@H]2CNC[C@@]2(C(=O)NCCNc2ccncc2C)C1`, the INHIBITION is given as -37%.

For `O=C(NCc1ccccn1)[C@@]12CCO[C@@H]1CCN(C1CCCC1)C2`, the INHIBITION was determined as -21.2%.

Take `Cc1csc(CN2CCC[C@]3(C[C@@H](Oc4ccccn4)CO3)C2)n1`: the INHIBITION is -213%.

For `CCN1CC2(CC1=O)CN(Cc1ccccn1)CCN(C(C)=O)C2` (stereo not given), the INHIBITION is on record as -40.2%.

Take `N#Cc1ccc(CNCC2(c3ccccc3)CCOCC2)cc1`: the INHIBITION is 83%.

Turning to `CN(CCCOc1ccccc1)C(=O)c1csc(-c2nnc[nH]2)n1`, the INHIBITION is 77.1%.

For `Cc1noc([C@]23COC[C@H]2CN(Cc2cc(C)on2)C3)n1`, the INHIBITION was -5.88%.

Regarding `CN(C)C(=O)N1CCCC2(CCN(Cc3ccncc3)C2)C1` (stereo not given), the INHIBITION was determined as -29.6%.

As for `Cc1ccc(N2C[C@@H]3OCCN(CC4CC4)[C@@H]3C2)nn1`, the INHIBITION is given as -167%.

With `NCCC(Cc1ccccc1)c1ccco1` (stereo not given), the INHIBITION was 84.1%.

`Cc1nn(C)c2nc(N3CCCCC3c3cccnc3)sc12` (stereo not given): the INHIBITION is recorded as -114%.

Take `CC(C)CN1C(=O)C2(CCCC2)NC1c1cn(C)c(=O)n(C)c1=O` (stereo not given): the INHIBITION was determined as -15.3%.

As for `O=C1N(Cc2cccc(F)c2F)CCCC1(O)CNCC1CCCCC1` (stereo not given), the INHIBITION is listed as 74.4%.

As to `CC(C)(C)CC(=O)N1C[C@@H]2C[C@@H]1CN2`, the INHIBITION is listed as 30%.

As to `CCN1CCN(C)C2(CCN(Cc3cccc(C)n3)CC2)C1=O`, the INHIBITION is listed as -50.7%.

As to `NCC1[C@H]2CN(Cc3cccc(Cl)c3)C[C@@H]12` (stereo not given in full), the INHIBITION is listed as 83.8%.

For the compound `C=Cn1cc(CN2CCN(CC3(c4ccccc4)CC3)CC2)c(C)n1`, the INHIBITION is recorded as 72.4%.

`O[C@]12CCNC[C@H]1CN(c1ncccc1Cl)CC2`: the INHIBITION is -135%.

Consider `Brc1cccc(C2(CNCc3cc[nH]c3)CCOCC2)c1`, for which the INHIBITION is on record as 83.1%.

On to `CCn1cc(CN2CCCCC2CCn2ccnc2C)cc1C#N` (stereo not given), for which the INHIBITION was 78.2%.

As for `CN1Cc2ccccc2NC(=O)C12CCNC2` (stereo not given), the INHIBITION came out at -33.4%.

As to `O=C1NCC2(CCCN(Cc3cccnc3)C2)Oc2ccccc21` (stereo not given), the INHIBITION was -134%.

As to `O=C(C1CCC1)N1CCC2(CCNCC2)C1`, the INHIBITION was -39.1%.

On to `N#Cc1cccc(N2CCOC3(CNCCOC3)C2)n1` (stereo not given), for which the INHIBITION is given as 17%.

Regarding `Cc1noc(C)c1CN1CCOC2(CCCN(c3nncs3)C2)C1` (stereo not given), the INHIBITION is listed as -103%.

For the compound `c1cncc(N2CCOCC3(CCCN(Cc4cccs4)C3)C2)c1` (stereo not given), the INHIBITION is recorded as 55.5%.

On to `Cc1nn(C)cc1C1=NS(=O)(=O)N(C)C(C(=O)Nc2ccc(Br)cc2)=C1`, for which the INHIBITION is listed as 90%.

On to `NC(CC1CCCCC1)c1ccccc1` (stereo not given), for which the INHIBITION was 55.4%.

For `CCc1nnc(C(C)N2CCCN(C(=O)Oc3ccccc3)CC2)o1` (stereo not given), the INHIBITION is listed as -87.2%.

As to `COCCN1C[C@@H]2COC[C@@H](CC(=O)NCc3cccnc3)[C@@H]2C1`, the INHIBITION is given as -108%.

As to `CC[C@H](C)[C@@H](CO)NC(C)Cc1ccc(F)cc1` (stereo not given in full), the INHIBITION came out at 41.2%.

Regarding `N#Cc1cccc(CN2CCn3cc(Cn4cccn4)nc3C2)c1`, the INHIBITION came out at 78.6%.

Consider `Cc1c(C2SCC(=O)Nc3c2c(O)nn3C2CCCC2)cnn1C` (stereo not given), for which the INHIBITION was -70.4%.

For the compound `Cc1ccccc1C1(C(=O)NCCN2CCCC(C)C2)CCOCC1` (stereo not given), the INHIBITION is recorded as 88.1%.

As to `Cc1oc(-c2ccco2)nc1CC(=O)N1CCN(C2CCC2)CC1`, the INHIBITION is recorded as -14.4%.

For the compound `C[C@@H]1CN(Cc2ccco2)CCN1C(=O)Cc1ccccc1F`, the INHIBITION is listed as -154%.

On to `c1ccc(N2CC3(CCN(Cc4cccnc4)C3)C2)nc1`, for which the INHIBITION was -13.8%.

For the compound `CN(c1ncccc1C#N)C1CCN(Cc2ccncc2)CC1`, the INHIBITION is on record as -82.3%.

For the compound `Cc1noc(CN2CC=C(c3c[nH]c4ncccc34)CC2)n1`, the INHIBITION is reported as -31.2%.

For `Cc1nnc([C@H]2CC[C@@H]3[C@@H](CCN3Cc3c(C)noc3C)O2)o1`, the INHIBITION is -1.83%.

Consider `CNC(=O)CN1CCO[C@H]2CN(C(=O)c3ccncc3F)C[C@H]21`, for which the INHIBITION is reported as -74.6%.
